# PubChem BioAssay (EPA / NIEHS)
# A structure can be active in one record and inactive in another. Active and inactive are the calls of the source. Rule for the calls, unless noted: active = hit-call score of the fitted dose curve at least 0.9, where 1 is the maximum; inactive = score below 0.9.
# Legend:
# [1] = read-out: Monocyte Chemoattractant Protein-1 (MCP1), CCL2 (gene 6347); assay: BSK_LPS_MCP1: BioMAP Diversity Plus: LPS Assay for Monocyte Chemoattractant Protein-1 (MCP1) Biomarker Activity (AID 2283081); details: primary human HUVEC with PBMC; actives raise or lower the signal;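 for AC50: secreted MCP-1 protein quantified by ELISA in culture supernatant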
# Outline: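 HUVEC plus PBMC co-culture (human primary cells, LPS system) exposed to test chemical for 24 h; MCP-1 measured by ELISA. Bidirectional curve fitting against DMSO baseline; parallel SRB total-protein staining flags overt cytotoxicity.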
# [2] = BSK_LPS_PGE2: BioMAP Diversity Plus: LPS Assay for Prostaglandin E2 (PGE2) Biomarker Activity (AID 2283082); details: primary human HUVEC with PBMC; actives raise or lower the signal;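 for AC50: secreted prostaglandin E2 measured by ELISA in LPS-stimulated co-culture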
# Outline: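 Compounds were added to the LPS co-culture of endothelium and PBMC, and PGE2 was measured by ELISA after 24 h. Responses in either direction were fitted with DMSO as baseline.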
# [3] = read-out: Tissue Factor, F3 (gene 2152); assay: BSK_LPS_TissueFactor: BioMAP Diversity Plus: LPS Assay for Tissue Factor Biomarker Activity (AID 2283084); details: primary human HUVEC with PBMC; actives raise or lower the signal
# Outline: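 Human umbilical vein endothelial cells co-cultured with peripheral blood mononuclear cells were dosed and stimulated with LPS. Cell-surface CD142 was quantified by ELISA at 24 h. Activity was fitted bidirectionally against DMSO baseline.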
# [4] = read-out: Vascular cell adhesion molecule 1 (VCAM1), VCAM1 (gene 7412); assay: BSK_LPS_VCAM1: BioMAP Diversity Plus: LPS Assay for Vascular cell adhesion molecule 1 (VCAM1) Biomarker Activity (AID 2283086); details: primary human HUVEC with PBMC; actives raise or lower the signal
# Outline: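 Cells are dosed in an LPS-stimulated endothelial/mononuclear co-culture and, after 24 h, VCAM-1 is quantified by ELISA. Activity in either direction is fitted relative to the DMSO negative control.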
# CD38, CD38 (gene 952) = assay: BSK_SAg_CD38: BioMAP Diversity Plus: SAg Assay for CD38 Biomarker Activity (AID 2283087); details: primary human HUVEC with PBMC; actives raise or lower the signal
# Outline: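 CD38 quantified by ELISA (fluorescence) in a superantigen-activated endothelial cell–PBMC co-culture at 24 h post-dose. Activity fitted in both directions relative to DMSO; parallel SRB and Alamar Blue cytotoxicity read-outs.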
# CD40, CD40 (gene 958) = assay: BSK_SAg_CD40: BioMAP Diversity Plus: SAg Assay for CD40 Biomarker Activity (AID 2283088); details: primary human HUVEC with PBMC; actives raise or lower the signal
# Outline: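 Human umbilical vein endothelial cells co-cultured with PBMC; CD40 levels measured by ELISA with fluorescence read-out 24 h after chemical dosing. Gain or loss of signal fitted bidirectionally against DMSO baseline.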
# CD69, CD69 (gene 969) = assay: BSK_SAg_CD69: BioMAP Diversity Plus: SAg Assay for CD69 Biomarker Activity (AID 2283089); details: primary human HUVEC with PBMC; actives raise or lower the signal
# Outline: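 Values derive from bidirectional fitting relative to DMSO vehicle. Cells: umbilical vein endothelium plus peripheral blood mononuclear cells, treated 24 h before fluorescent ELISA for CD69.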
# [5] = read-out: Monocyte Chemoattractant Protein-1 (MCP1), CCL2 (gene 6347); assay: BSK_SAg_MCP1: BioMAP Diversity Plus: SAg Assay for Monocyte Chemoattractant Protein-1 (MCP1) Biomarker Activity (AID 2283090); details: primary human HUVEC with PBMC; actives raise or lower the signal
# Outline: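 Values derive from bidirectional fitting of ELISA-measured MCP1 against DMSO controls. Readings were taken 24 h after dosing human vascular endothelial cells co-cultured with peripheral blood mononuclear cells under superantigen stimulation.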
# [6] = read-out: Monokine induced gamma interferon (MIG), CXCL9 (gene 4283); assay: BSK_SAg_MIG: BioMAP Diversity Plus: SAg Assay for Monokine induced gamma interferon (MIG) Biomarker Activity (AID 2283092); details: primary human HUVEC with PBMC; actives raise or lower the signal
# Outline: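 Values reflect bidirectional fitting of ELISA-measured MIG against DMSO vehicle, taken 24 h after dosing of a co-culture of human umbilical vein endothelial cells and peripheral blood mononuclear cells.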
# [7] = BSK_SAg_PBMCCytotoxicity: PBMC Cytotoxicity Assessment in the BioMAP Diversity Plus: SAg Assay (AID 2283093); details: primary human HUVEC with PBMC;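 note: PBMC viability measured as Alamar Blue reduction fluorescence at 546/580 nm; fitted both ways against DMSO so a hit may be loss or gain of signal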;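 for AC50: PBMC superantigen activated with SEB plus TSST-1 one hour after compound addition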
# Outline: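 Alamar Blue reduction (6 h, ex/em 546/580 nm) read after 90 h culture of PBMC pre-dosed 1 h then stimulated with SEB plus TSST-1, 20 ng/mL each. Gain or loss of signal fitted relative to DMSO.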
# [8] = read-out: Interleukin-8 (IL8), CXCL8 (gene 3576); assay: BSK_SAg_IL8: BioMAP Diversity Plus: SAg Assay for Interleukin-8 (IL8) Biomarker Activity (AID 2283094); details: primary human HUVEC with PBMC; actives raise or lower the signal
# Outline: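 Chemicals were dosed onto a human endothelial–PBMC co-culture, and IL-8 was quantified by ELISA after 24 h. Both increases and decreases were fitted relative to DMSO.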
# [9] = BSK_SAg_Proliferation: Cell Proliferation Assessment in the BioMAP Diversity Plus: SAg Assay (AID 2283095); details: primary human HUVEC with PBMC;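 note: relative cell number as total protein by SRB absorbance in sub-confluent culture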
# Outline: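 Absorbance of sulforhodamine B at 560 nm reports total protein in a human vascular endothelial/PBMC co-culture after 96 h chemical exposure. Gain or loss of signal is fitted in both directions against DMSO.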
# [10] = BSK_SAg_SRB: Viability Assessment in the BioMAP Diversity Plus: SAg Assay (AID 2283096); details: primary human HUVEC with PBMC;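 note: cells read one day after compound addition; hits may be either gain or loss of signal compared with DMSO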
# Outline: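 SRB absorbance at 560 nm served as the viability read-out. Cells (HUVEC plus peripheral blood mononuclear cells) were TCA-fixed and stained 24 h post-dosing; activity fitted in both directions against DMSO controls.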
# [11] = read-out: Macrophage colony-stimulating factor (MCSF), CSF1 (gene 1435); assay: BSK_LPS_MCSF: BioMAP Diversity Plus: LPS Assay for Macrophage colony-stimulating factor (MCSF) Biomarker Activity (AID 2283083); details: primary human HUVEC with PBMC; actives raise or lower the signal
# Outline: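 Human umbilical vein endothelial cells co-cultured with peripheral blood mononuclear cells were exposed to compound for 24 h. M-CSF levels were measured by ELISA, and bidirectional curve fitting used DMSO as the negative control and baseline.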
# [12] = target: human CYP2D6, CYP2D6 (gene 1565) (UniProt P10635); assay: NVS_ADME_hCYP2D6: NovaScreen (NVS) CYP450-related Enzyme Activity (ADME) Assay for human CYP2D6 (AID 2283107; active = hit-call score of the fitted dose curve at least 0.9, where 1 is the maximum)
# human CYP2D6, CYP2D6 (gene 1565), sequence (P10635 whole entry, looked up): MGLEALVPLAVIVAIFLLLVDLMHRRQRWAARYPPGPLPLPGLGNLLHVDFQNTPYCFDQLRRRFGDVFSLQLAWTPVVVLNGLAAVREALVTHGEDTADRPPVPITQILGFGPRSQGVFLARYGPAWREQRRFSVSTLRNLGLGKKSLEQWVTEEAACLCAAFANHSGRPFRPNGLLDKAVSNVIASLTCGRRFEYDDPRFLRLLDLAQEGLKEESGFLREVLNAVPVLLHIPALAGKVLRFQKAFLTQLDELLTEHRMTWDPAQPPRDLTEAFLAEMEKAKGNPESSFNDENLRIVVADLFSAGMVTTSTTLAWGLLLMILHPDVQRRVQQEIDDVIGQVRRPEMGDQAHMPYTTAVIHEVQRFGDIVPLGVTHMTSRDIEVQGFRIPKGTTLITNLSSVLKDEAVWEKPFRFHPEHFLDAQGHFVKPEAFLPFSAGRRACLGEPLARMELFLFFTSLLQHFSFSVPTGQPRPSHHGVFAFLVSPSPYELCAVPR
# Outline: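 Cell-free assay using recombinant enzyme expressed in insect cells, with fluorescence-intensity readout of enzyme activity 1 hour after chemical dosing. Loss of signal versus acetonitrile negative control indicates inhibition. Primary screen ran in duplicate at 10 uM; actives were retested in concentration series.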
smiles,measurement,setting,value
C=CC(C)(O)CCC=C(C)C (centres undefined),outcome,[1],inactive
same,outcome,[2],inactive
same,outcome,[3],inactive
same,outcome,[4],inactive
same,outcome,"CD38, CD38 (gene 952)",inactive
same,outcome,"CD40, CD40 (gene 958)",inactive
same,outcome,"CD69, CD69 (gene 969)",inactive
same,outcome,[5],inactive
same,outcome,[6],inactive
same,outcome,[7],inactive
same,outcome,[8],inactive
same,outcome,[9],inactive
same,outcome,[10],inactive
CCCCCCC(CO)CCCC (centres undefined),outcome,[1],inactive
same,outcome,[2],inactive
same,outcome,[3],inactive
same,outcome,[4],inactive
same,outcome,"CD38, CD38 (gene 952)",inactive
same,outcome,"CD40, CD40 (gene 958)",inactive
same,outcome,[5],inactive
same,outcome,[6],inactive
same,outcome,[7],inactive
same,outcome,[8],inactive
same,AC50,[9],37.3 µM (active)
same,outcome,[9],inactive
same,outcome,[10],inactive
CCCCCC(C=O)=Cc1ccccc1,AC50,[1],32.9 µM (active)
same,AC50,[2],34 µM (active)
same,AC50,[11],33.3 µM (active)
same,outcome,[3],inactive
same,AC50,[4],30.4 µM (active)
same,outcome,"CD38, CD38 (gene 952)",inactive
same,outcome,"CD40, CD40 (gene 958)",inactive
same,outcome,[5],inactive
same,outcome,[6],inactive
same,AC50,[7],31 µM (active)
same,outcome,[8],inactive
same,AC50,[9],33.1 µM (active)
same,outcome,[10],inactive
CS(=O)(=O)c1ccc(C2=C(c3ccccc3)C(=O)OC2)cc1,outcome,[1],inactive
same,outcome,[2],inactive
same,outcome,[3],inactive
same,outcome,[4],inactive
same,outcome,"CD38, CD38 (gene 952)",inactive
same,outcome,"CD40, CD40 (gene 958)",inactive
same,outcome,[5],inactive
same,outcome,[6],inactive
same,outcome,[7],inactive
same,outcome,[8],inactive
same,outcome,[9],inactive
same,outcome,[10],inactive
Cc1cc(CCC(=O)OCCOCCOCCOC(=O)CCc2cc(C)c(O)c(C(C)(C)C)c2)cc(C(C)(C)C)c1O,outcome,[1],inactive
same,outcome,[2],inactive
same,outcome,[3],inactive
same,outcome,[4],inactive
same,outcome,"CD38, CD38 (gene 952)",inactive
same,outcome,"CD40, CD40 (gene 958)",inactive
same,outcome,[5],inactive
same,outcome,[6],inactive
same,AC50,[7],25.2 µM (active)
same,outcome,[8],inactive
same,AC50,[9],25.3 µM (active)
same,AC50,[10],32.2 µM (active)
CCCCC(CC)COC(C)=O (centres undefined),AC50,[12],5 µM (active)
O=CN1CCOCC1,outcome,[1],inactive
same,outcome,[2],inactive
same,outcome,[3],inactive
same,outcome,[4],inactive
same,outcome,"CD38, CD38 (gene 952)",inactive
same,outcome,"CD40, CD40 (gene 958)",inactive
same,outcome,[5],inactive
same,outcome,[6],inactive
same,outcome,[7],inactive
same,outcome,[8],inactive
same,outcome,[9],inactive
same,outcome,[10],inactive
COc1cc(Cl)c(OC)cc1N,outcome,[1],inactive
same,outcome,[2],inactive
same,outcome,[3],inactive
same,outcome,[4],inactive
same,outcome,"CD38, CD38 (gene 952)",inactive
same,outcome,"CD40, CD40 (gene 958)",inactive
same,outcome,[5],inactive
same,outcome,[6],inactive
same,outcome,[7],inactive
same,outcome,[8],inactive
same,outcome,[9],inactive
same,outcome,[10],inactive
same,AC50,[12],0.992 µM (active)
C=C(C)[C@H]1CC=C(C)C(=O)C1,outcome,[1],inactive
same,outcome,[2],inactive
same,outcome,[3],inactive
same,outcome,[4],inactive
same,outcome,"CD38, CD38 (gene 952)",inactive
same,outcome,"CD40, CD40 (gene 958)",inactive
same,outcome,[5],inactive
same,outcome,[6],inactive
same,outcome,[7],inactive
same,outcome,[8],inactive
same,outcome,[9],inactive
same,outcome,[10],inactive
O=C1OC2(c3ccccc31)c1ccc(O)c(Br)c1Oc1c2ccc(O)c1Br,AC50,[1],20 µM (active)
same,AC50,[2],11.1 µM (active)
same,AC50,[3],20 µM (active)
same,AC50,[4],20 µM (active)
same,AC50,"CD38, CD38 (gene 952)",20 µM (active)
same,AC50,"CD40, CD40 (gene 958)",28.8 µM (active)
same,AC50,[5],20 µM (active)
same,outcome,[6],inactive
same,outcome,[7],inactive
same,outcome,[8],inactive
same,AC50,[9],8.3 µM (active)
same,outcome,[10],inactive
CCCCN(CCCC)C(=O)N(CCCC)CCCC,AC50,[1],20 µM (active)
same,outcome,[2],inactive
same,AC50,[3],20 µM (active)
same,AC50,[4],24.7 µM (active)
same,outcome,"CD38, CD38 (gene 952)",inactive
same,AC50,"CD40, CD40 (gene 958)",20 µM (active)
same,AC50,[5],20 µM (active)
same,outcome,[6],inactive
same,AC50,[7],11 µM (active)
same,AC50,[8],15.6 µM (active)
same,AC50,[9],7.83 µM (active)
same,AC50,[10],20 µM (active)
CCCCOC(=O)CCCCCCCC(=O)OCCCC,outcome,[1],inactive
same,outcome,[2],inactive
same,outcome,[3],inactive
same,outcome,[4],inactive
same,outcome,"CD38, CD38 (gene 952)",inactive
same,outcome,"CD40, CD40 (gene 958)",inactive
same,outcome,[5],inactive
same,outcome,[6],inactive
same,outcome,[7],inactive
same,outcome,[8],inactive
same,outcome,[9],inactive
same,outcome,[10],inactive
Oc1c(Cl)cc(Cl)c(Cl)c1Cc1c(O)c(Cl)cc(Cl)c1Cl,AC50,[1],32.5 µM (active)
same,outcome,[2],inactive
same,AC50,[3],27.7 µM (active)
same,AC50,[4],22.6 µM (active)
same,AC50,"CD38, CD38 (gene 952)",2.31 µM (active)
same,AC50,"CD40, CD40 (gene 958)",7.61 µM (active)
same,AC50,[5],5.46 µM (active)
same,AC50,[6],8.51 µM (active)
same,AC50,[7],12.9 µM (active)
same,AC50,[8],4.7 µM (active)
same,AC50,[9],4.05 µM (active)
same,AC50,[10],15.6 µM (active)
